Values joined by “and” are separate entries in the source; they are usually repeats but may differ in a detail not shown here. Equal values may be shown once.
System: H9c2
Assay: cardiomyocyte survival under oxidative or metabolic stress – cell-based, panel, H9c2 and HL-1, ATP luminescence, set 2, SAR follow-up (AID 651871);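 note: cells exposed to stressor for 2 h before ATP readout; reference of the scale not given here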
Settings: H9c2/HL-1 cardiomyocytes, 2-deoxyglucose stress, with 2-deoxyglucose; run 9, at 79 µM (top of the series)

| SMILES | activity (protection/inhibition) |
| --- | --- |
| CCOC(=O)c1cccc(NC(=O)CNC(=O)c2cc(-c3cc(OC)c(OC)c(OC)c3)nc3ccccc23)c1 | 90.9% |
| COc1ccc2nc(-c3cc(OC)c(OC)c(OC)c3)cc(C(=O)NCC(=O)Nc3ccc(C(C)=O)cc3)c2c1 | 84.5% |
| COc1ccc2c(c1OC)C(=O)N1c3ccccc3C(=O)N(Cc3cccc(Cl)c3Cl)C21 (stereo not drawn) | 81.1% and 78.3% and -1.59% |

From PubChem BioAssay AID651871 (Sanford-Burnham Center for Chemical Genomics, 2012)
